Data published in PubChem BioAssay (Tox21).
Records with an inconclusive call do not appear. A call without a number means that no potency is given here. Calls of active or inactive are those of the source. Unless noted, the call rests on the fitted dose curve; in most records, active means well fitted cell-killing curve with a large enough effect in the repeat runs; inconclusive means weak or mixed curves, or effect the other way; inactive means no such curve, though single readings can be large or run the other way.

System: not listed separately
Assay: qHTS assay to identify small molecule agonists of the estrogen receptor alpha (ER-alpha) signaling pathway in the presence of an antagonist - cell viability counter screen (AID 1259386);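 further: cells exposed to compounds for 22 h at 37 °C before the viability read; nearly all actives have a fitted effect of over 30% in size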
Conditions: VM7Luc4E2 viability, CellTiter-Fluor fluorescence, 22 h; series mostly up to 92.4 µM
Method in brief: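 In this counter screen, compound effects on VM7Luc4E2 viability were tested in the presence of the antagonist ICI-182,780 at 10.0nM final. Compounds were dosed at 15 concentrations, exposure lasted 22hr, and the CellTiter-Fluor signal was read.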

Structure (SMILES)	Potency
COC1=CC(=O)O[C@@H](/C=C/c2ccccc2)C1	inactive
C=CCC1(C(C)CC)C(=O)NC(=O)NC1=O (stereo not given)	inactive
O=C(Cl)c1ccccc1	inactive
CNC(=O)Oc1cc(C)c(N(C)C)c(C)c1	inactive
N[C@@H](Cc1ccc(Oc2cc(I)c(O)c(I)c2)c(I)c1)C(=O)O	inactive
C=C(Cl)CSC(=S)N(CC)CC	inactive
C=C1CC[C@@]2(O)[C@H]3Cc4ccc(O)c5c4[C@@]2(CCN3CC2CC2)[C@H]1O5	inactive
NC1(c2ccccc2)CCCCC1	inactive
Cn1c(CCCC(=O)O)nc2cc(N(CCCl)CCCl)ccc21	inactive
CS(=O)(=O)Cl	inactive
Nc1c(Cl)c(F)nc(OCC(=O)O)c1Cl	inactive

Biological target: Progesterone receptor (Homo sapiens) (UniProt P06401)
Assay: qHTS assay to identify small molecule agonists of the progesterone receptor (PR) signaling pathway (AID 1346784; calls by dose curve; further: nearly all actives have a fitted effect of over 30% in size)
Conditions: PR-UAS-bla HEK293T, beta-lactamase FRET ratio, 16 h; series mostly up to 92.4 µM
Method in brief: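 Using charcoal-stripped serum (2%) to limit endogenous steroids, PR-UAS-bla HEK 293T cells received compounds for 16 hr at 37C after 6 hr plating; beta-lactamase FRET fluorescence was recorded following 2 hr substrate loading at room temperature.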

Sequence of Progesterone receptor (Homo sapiens) (P06401 whole entry, looked up): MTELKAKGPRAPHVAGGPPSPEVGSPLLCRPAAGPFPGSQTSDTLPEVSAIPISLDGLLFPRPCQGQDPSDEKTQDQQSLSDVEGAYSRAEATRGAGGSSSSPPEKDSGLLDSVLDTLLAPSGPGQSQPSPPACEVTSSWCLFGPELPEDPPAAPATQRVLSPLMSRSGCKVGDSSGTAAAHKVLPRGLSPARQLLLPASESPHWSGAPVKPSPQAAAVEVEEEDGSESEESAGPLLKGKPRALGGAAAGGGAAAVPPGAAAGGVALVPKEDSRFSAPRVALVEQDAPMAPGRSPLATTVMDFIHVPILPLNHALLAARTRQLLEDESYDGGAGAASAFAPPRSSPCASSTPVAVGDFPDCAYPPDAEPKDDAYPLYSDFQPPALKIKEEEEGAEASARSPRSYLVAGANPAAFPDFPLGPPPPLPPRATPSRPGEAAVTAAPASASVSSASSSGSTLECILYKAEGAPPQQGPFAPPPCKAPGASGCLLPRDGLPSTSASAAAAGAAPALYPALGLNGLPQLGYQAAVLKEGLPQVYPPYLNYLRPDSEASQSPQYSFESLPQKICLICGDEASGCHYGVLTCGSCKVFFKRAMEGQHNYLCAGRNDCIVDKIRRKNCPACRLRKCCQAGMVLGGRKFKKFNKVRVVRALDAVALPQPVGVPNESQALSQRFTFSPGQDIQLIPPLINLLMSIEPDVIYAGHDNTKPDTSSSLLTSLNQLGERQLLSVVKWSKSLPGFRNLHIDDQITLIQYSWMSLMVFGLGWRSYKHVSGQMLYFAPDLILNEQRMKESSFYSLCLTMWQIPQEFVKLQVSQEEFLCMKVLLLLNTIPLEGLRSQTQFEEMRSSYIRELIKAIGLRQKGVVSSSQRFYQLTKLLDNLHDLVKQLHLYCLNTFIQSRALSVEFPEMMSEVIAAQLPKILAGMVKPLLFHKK

Structure (SMILES)	Potency
CCOC(=O)C(Cl)Cc1cc(-n2nc(C)n(C(F)F)c2=O)c(F)cc1Cl (stereo not given)	inactive
C[C@H](CN1CCOCC1)C(C(=O)N1CCCC1)(c1ccccc1)c1ccccc1	inactive
O=C(Cl)C(Cl)Cl	inactive
Cc1ccc(S(=O)(=O)N[C@@H](CCCCN)C(=O)CCl)cc1	inactive
NC(=O)OCCCc1ccccc1	inactive
Cn1c(N)nc2c3cccnc3ccc21	inactive
C[C@@H](N)[C@@H](O)c1ccccc1	inactive
CCC(CC)(CNC(=O)CCCO)c1cccc(OC)c1	inactive
CCOC(=O)c1ncn2c1CN(C)C(=O)c1c(I)cccc1-2	inactive
COc1cccc([C@@]2(O)CCCC[C@@H]2CN(C)C)c1	inactive
CCC(C(N)=O)N1CCCC1=O (stereo not given)	inactive
CC(=NC#N)N(C)Cc1ccc(Cl)nc1	inactive
COc1cc(CC(C)N)cc(OC)c1OC (stereo not given)	inactive
ClC1=C(Cl)C2(Cl)C(CBr)CC1(Cl)C2(Cl)Cl (stereo not given)	inactive
CCCOC(=O)Cc1ccc(OCC(=O)N(CC)CC)c(OC)c1	inactive
Cl/C=C/CCl	inactive
OCC(Cl)CCl (stereo not given)	inactive
C[C@H](N)C(=O)c1ccccc1	inactive

Structure (SMILES)	Potency
CCOP(=S)(OCC)Oc1ccc(Cl)cc1Cl	inactive
CCC(C)C(C)(COC(N)=O)COC(N)=O (stereo not given)	inactive
COC[C@@H](NC(C)=O)C(=O)NCc1ccccc1	inactive
BrCc1ccc(Br)cc1	inactive
CCCCCCCCSC(=O)Oc1cc(Cl)nnc1-c1ccccc1	inactive
CN1C(=O)COc2c(C(=O)NC3CN4CCC3CC4)cc(Cl)cc21 (stereo not given)	inactive
COC1=CC(=O)O[C@@H](/C=C/c2ccccc2)C1	inactive
C=CCC1(C(C)CC)C(=O)NC(=O)NC1=O (stereo not given)	inactive
O=C(Cl)c1ccccc1	inactive
CNC(=O)Oc1cc(C)c(N(C)C)c(C)c1	inactive
N[C@@H](Cc1ccc(Oc2cc(I)c(O)c(I)c2)c(I)c1)C(=O)O	inactive
C=C(Cl)CSC(=S)N(CC)CC	inactive
C=C1CC[C@@]2(O)[C@H]3Cc4ccc(O)c5c4[C@@]2(CCN3CC2CC2)[C@H]1O5	inactive
NC1(c2ccccc2)CCCCC1	inactive
Cn1c(CCCC(=O)O)nc2cc(N(CCCl)CCCl)ccc21	inactive
CS(=O)(=O)Cl	inactive
Nc1c(Cl)c(F)nc(OCC(=O)O)c1Cl	inactive

System: not listed separately
Assay: qHTS assay to identify small molecule antagonists of the progesterone receptor (PR) signaling pathway - cell viability counter screen (AID 1346798); further: nearly all actives have a fitted effect of over 50% in size
Conditions: PR-UAS-bla HEK293T viability, CellTiter-Glo luminescence, 16 h; series mostly up to 92.4 µM
Method in brief: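 ATP content as viability readout: CellTiter-Glo luminescence, 30 min room temperature, in PR-UAS-bla HEK293T cells after 16 hr compound/R5020 treatment at 37C and 5% CO2.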

Structure (SMILES)	Potency
C[C@H](CN1CCOCC1)C(C(=O)N1CCCC1)(c1ccccc1)c1ccccc1	inactive
O=C(Cl)C(Cl)Cl	inactive
Cc1ccc(S(=O)(=O)N[C@@H](CCCCN)C(=O)CCl)cc1	inactive
NC(=O)OCCCc1ccccc1	inactive
Cn1c(N)nc2c3cccnc3ccc21	inactive
C[C@@H](N)[C@@H](O)c1ccccc1	inactive
CCOC(=O)c1ncn2c1CN(C)C(=O)c1c(I)cccc1-2	inactive
COc1cccc([C@@]2(O)CCCC[C@@H]2CN(C)C)c1	inactive
CCC(C(N)=O)N1CCCC1=O (stereo not given)	inactive
CC(=NC#N)N(C)Cc1ccc(Cl)nc1	inactive
ClC1=C(Cl)C2(Cl)C(CBr)CC1(Cl)C2(Cl)Cl (stereo not given)	inactive
CCCOC(=O)Cc1ccc(OCC(=O)N(CC)CC)c(OC)c1	inactive
Cl/C=C/CCl	inactive
OCC(Cl)CCl (stereo not given)	inactive
C[C@H](N)C(=O)c1ccccc1	inactive
CCOP(=S)(OCC)Oc1ccc(Cl)cc1Cl	inactive
COC[C@@H](NC(C)=O)C(=O)NCc1ccccc1	inactive
CCCCCCCCSC(=O)Oc1cc(Cl)nnc1-c1ccccc1	inactive
CN1C(=O)COc2c(C(=O)NC3CN4CCC3CC4)cc(Cl)cc21 (stereo not given)	inactive
COC1=CC(=O)O[C@@H](/C=C/c2ccccc2)C1	inactive
C=CCC1(C(C)CC)C(=O)NC(=O)NC1=O (stereo not given)	inactive
O=C(Cl)c1ccccc1	inactive
CNC(=O)Oc1cc(C)c(N(C)C)c(C)c1	inactive
N[C@@H](Cc1ccc(Oc2cc(I)c(O)c(I)c2)c(I)c1)C(=O)O	inactive
C=C(Cl)CSC(=S)N(CC)CC	inactive
NC1(c2ccccc2)CCCCC1	inactive
Cn1c(CCCC(=O)O)nc2cc(N(CCCl)CCCl)ccc21	inactive
CS(=O)(=O)Cl	inactive
Nc1c(Cl)c(F)nc(OCC(=O)O)c1Cl	inactive
